Screening results as filed in PubChem BioAssay.
CYP2C9 inhib – inhibitors of human CYP2C9; 96,000 tested, 20% active; AID 777; P11712; inhibition, % at 5 µM; CYP2C9 Supersomes, luciferin-H conversion, luminescence;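 active means blocking of liver enzyme CYP2C9 beyond about 50% at 5 µM, limit read from the data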
Target sequence (P11712 whole entry, looked up): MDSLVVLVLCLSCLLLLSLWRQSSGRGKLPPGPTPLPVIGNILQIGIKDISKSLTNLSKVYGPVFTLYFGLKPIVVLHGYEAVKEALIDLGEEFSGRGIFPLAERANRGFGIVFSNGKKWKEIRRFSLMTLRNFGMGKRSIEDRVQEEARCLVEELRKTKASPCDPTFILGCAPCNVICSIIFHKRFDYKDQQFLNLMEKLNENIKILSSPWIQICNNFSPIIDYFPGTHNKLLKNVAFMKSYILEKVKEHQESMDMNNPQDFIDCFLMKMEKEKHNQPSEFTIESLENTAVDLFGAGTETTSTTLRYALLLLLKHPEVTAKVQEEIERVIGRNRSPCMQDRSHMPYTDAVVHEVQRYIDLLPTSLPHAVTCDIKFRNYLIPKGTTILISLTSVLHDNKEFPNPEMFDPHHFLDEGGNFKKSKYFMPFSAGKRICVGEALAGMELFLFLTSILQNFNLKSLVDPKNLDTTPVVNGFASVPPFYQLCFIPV
CYP2C19 inh – blocks human cytochrome P450 2C19; CYP2C19 Supersomes, luciferin-H EGE luminescence, 30 min; 96,000 tested, 21% active; inhibition, % at 5 µM;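 active means CYP2C19 inhibition above a set limit at 5 µM in the primary screen, cut at about 50% in these data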;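 further: plate controls were negative control wells for no effect and 2.5 mM tranylcypromine positive control for full effect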
CYP2C19 act – activators of human cytochrome P450 2C19 | P33261 | recombinant CYP2C19, luciferin-H EGE luminescence; hits give high values; 0 = fully inhibited enzyme, 1 = untreated enzyme | activation factor at 5 µM | 96,000 tested, under 10 active;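 active means activation factor of at least 2 at 5 µM in the primary screen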;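 further: 0 = wells with 2.5 mM tranylcypromine and 1 = vehicle-only wells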
CYP2C9 act – increases human cytochrome P450 2C9 activity. P11712. recombinant CYP2C9, luciferin-H conversion, luminescence; hits give high values; factor 1 = untreated enzyme, 0 = blocked. activation factor at 5 µM. 96,000 tested, 1.4% active. AID 1024;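 active means activation factor of 2 or more for CYP2C9 at a 5 µM dose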;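 further: 0 = sulfaphenazole-blocked wells and 1 = vehicle-only wells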
CD11b adhes enh – CD11b/CD18-fibrinogen binding enhancement; AID 1499; P05107+P11215; activation, % at 10 µM; 93,000 tested, 0.07% active; K562 CD11b/CD18 adhesion to fibrinogen, ATPlite luminescence;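 active means 10 µM primary screen giving 50% or more activity, confirmed by 40% or more on retest at that dose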
CD11b adhes inh – blocks human CD11b/CD18 adhesion to fibrinogen. P05107+P11215. K562 CD11b/CD18 adhesion to fibrinogen, ATPlite luminescence; Mn2+ added to activate the integrin. inhibition, % at 10 µM. 93,000 tested, 0.54% active. AID 1497;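 active means primary inhibition of 50% or more at 10 µM, then 40% or more on retest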
The depositor's hits bear a star; · = not tested or not shown. An excerpt weighted towards active compounds, which were near 28% of everything screened.

SMILES	CYP2C9 inhib	CYP2C19 inh	CYP2C19 act	CYP2C9 act	CD11b adhes enh	CD11b adhes inh
O=C(c1ccc(=O)oc1)N1CCCc2ccccc21	17	5	0.9	0.8	-4	-8
CCC1SC2=NC(C)=C(C(=O)OCC(C)C)C(/C=C/c3ccccc3OC)N2C1=O (stereo unspecified)	78*	38	0.6	0.2	-2	10
Cc1nc2cc(-c3cccc(F)c3)nn2c(N2CCN(C(=O)c3ccco3)CC2)c1C	4	7	0.9	1	-3	14
O=C(Cc1ccc(Cl)cc1)NCCS(=O)c1ccc(Cl)cc1 (stereo unspecified)	14	21	0.8	0.9	-4	-3
CCOC(=O)c1cn(CC)c2ccc(Br)cc2c1=O	-96	6	0.9	2*	6	17
CN(C)c1nc(-c2ccccc2)nnc1C(F)(F)F	-47	25	0.8	1.5	-1	-4
C#CCSc1nnc(-c2ccc(OC)cc2)o1	-2	16	0.8	1	1	-24
C/C(N)=C(/C#N)C(=O)CSc1nnc(COc2cc(C)ccc2C)o1	9	0	1	0.9	·	·
Cc1ccccc1-n1c(=O)cc(N2CCN(Cc3ccccc3)CC2)[nH]c1=O	-19	-14	1.1	1.2	-3	-20
COCCNC(=O)c1c(N)n(/N=C/c2cccs2)c2nc3ccccc3nc12	61*	9	0.9	0.4	41	-3
O=C(c1ccc(NC(=S)Nc2ccc(Cl)c(Cl)c2)cc1)N1CCCC1	·	·	·	·	7	0
COCCN1CN(S(=O)(=O)c2ccc(Cl)cc2)c2nc3ccccc3nc21	51*	94*	0.1	0.5	-1	-1
Cc1cc(C)nc(NC(=O)CSc2nc3ccccc3s2)n1	3	28	0.7	1	-3	-5
CCn1nnc(-c2ccccc2NC(=O)C(F)(F)F)n1	26	70*	0.3	0.7	0	0
CCOC(=O)c1ccccc1NC(=O)/C(C)=C/C(=O)O	-19	-18	1.2	1.2	·	·
Cc1ccc(C(c2nnnn2C2CCCCC2)N2CCN3CCCC3C2)cc1 (stereo unspecified)	-23	2	1	1.2	·	·
CNC(=O)CN1C(=O)c2cccc3cccc1c23	-20	-4	1	1.2	-2	24
COc1ccccc1-c1nc(C#N)c(N2CCN(c3ccccc3)CC2)o1	0	80*	0.2	1	·	·
COc1ccc(C2Nc3ccccc3C(=O)N2Cc2ccco2)cc1COc1ccc([N+](=O)[O-])cc1 (stereo unspecified)	96*	39	0.6	0	-3	-6
CCOC(=O)c1c(C)n(C)c2ccc(OCC(O)CN3CCN(C)CC3)cc12 (stereo unspecified)	8	19	0.8	0.9	5	-6
CCC1C2CN(C(C)=O)CC=C2C(C#N)=C(N)C1(C#N)C#N (stereo unspecified)	-1	4	1	1	-1	-5
CC1CC(C)CN(C(=O)CSCC(=O)Nc2nc(-c3cccs3)cs2)C1 (stereo unspecified)	84*	40	0.6	0.2	-2	28
Cc1ccc(S(=O)(=O)NC(C(=O)Oc2ccc3c(C(F)(F)F)cc(=O)oc3c2)c2ccccc2)cc1 (stereo unspecified)	·	·	·	·	-6	57*
COc1ccc(NC(=O)C2CCCN(S(=O)(=O)c3ccc4c(c3)oc(=O)n4C)C2)c(OC)c1 (stereo unspecified)	38	51*	0.5	0.6	4	2
C=CCN=C1SC(C)C(=O)N1S(=O)(=O)c1ccccc1 (stereo unspecified)	-36	73*	0.3	1.4	-2	-20
SMILES	CYP2C9 inhib	CYP2C19 inh	CYP2C19 act	CYP2C9 act	CD11b adhes enh	CD11b adhes inh
O=C1CC(c2ccc(S(=O)(=O)Nc3cc(C(F)(F)F)cc(C(F)(F)F)c3)cc2)CN1 (stereo unspecified)	79*	38	0.6	0.2	-2	1
O=C(Nc1ccc(F)cc1)c1cccc(NC(=O)C2C3CC4OC(=O)C2C4C3)c1 (stereo unspecified)	3	-8	1.1	1	5	40
N#CC1=C(N)Oc2n[nH]c(-c3ccc(F)cc3)c2C1c1ccncc1 (stereo unspecified)	69*	41	0.6	0.3	-1	-2
CCOC(=O)C(C)n1cnc2c(nnn2-c2cccc(Cl)c2)c1=O (stereo unspecified)	-96	-7	1.1	2*	-3	-5
CC1CCCC(NC(=O)c2ccc3c(c2)N(Cc2ccccc2)C(=O)CS3=O)C1C (stereo unspecified)	76*	42	0.6	0.2	4	-5
c1ccc(OCCCCN2CCOCC2)cc1	1	36	0.6	1	1	-36
CC1CN(Cc2ccc(C#N)cc2Cl)CC(C)O1 (stereo unspecified)	1	-3	1	1	-1	6
FC(F)(F)c1ccc(CSc2nccn2-c2ccccc2)cc1	88*	82*	0.2	0.1	·	·
CCCCNC(=O)c1c(N)n(/N=C/c2ccccn2)c2nc3ccccc3nc12	29	15	0.8	0.7	50	7
C/C(=N\NC(=O)OC(C)(C)C)c1cccc([N+](=O)[O-])c1	·	·	·	·	4	-10
COc1cccc(N/C(N)=N/c2nc(C(F)(F)F)cc(=O)[nH]2)c1	·	·	·	·	29	2
Cc1cc(N2CCOCC2)nc(SCc2ccc(Cl)cc2Cl)n1	64*	48	0.5	0.4	·	·
CCOC(=O)C1CCN(S(=O)(=O)c2ccc(OC)c(Cl)c2Cl)CC1	-23	-14	1.1	1.2	-2	-27
C/C(=N\NC(=O)C1COc2ccccc2O1)c1cccs1 (stereo unspecified)	30	80*	0.2	0.7	-2	-5
O=c1cc(Cl)c(-c2ccccc2)n[nH]1	-14	-16	1.2	1.1	-3	-1
Cc1ccsc1-c1nc(CSCC(=O)N2CCN(c3ccccc3)CC2)c(C)o1	24	63*	0.4	0.8	1	17
COc1cccc(/C=N/NC(=O)c2ccccc2N(Cc2ccccc2)S(=O)(=O)c2ccccc2)c1OC	80*	42	0.6	0.2	·	·
CCN(CC)S(=O)(=O)c1cc(C(=O)Nc2ccccc2C(=O)O)ccc1OC	86*	13	0.9	0.1	·	·
CCSc1nc2cc(OC)c(OC)cc2c(=O)n1CC	52*	36	0.6	0.5	4	-38
Cc1c(/C=N/NC(=O)CNc2ccccc2)c2ccccn2c1C(=O)c1ccccc1	·	·	·	·	4	-9
CCc1ccc(NCc2cc3c(C)nn(-c4ccccc4)c3[nH]c2=O)cc1	92*	50	0.5	0.1	2	-8
CCCOC(=O)C1[C@H]2C(=O)N(CC3CCCO3)C[C@]23C=C[C@H]1O3 (stereo partly specified)	-4	-9	1.1	1	-1	-6
N#Cc1c(SCC(=O)O)nc(-c2ccccc2)c2c1CCCC2	29	0	1	0.7	-3	7
Cc1ccc2nc(NC(=O)C(NS(=O)(=O)c3cccc4nsnc34)C(C)C)sc2c1 (stereo unspecified)	77*	23	0.8	0.2	-7	12
